The full list was thinned out, with hits kept by preference.
Measles inh: inhibitors of measles virus growth in infected cells; infected Vero cells, GFP fluorescence, 64 h; hits give low values; z-score (concentration not given with the values); actives 0.1% (n = 33,000); in the data active = z-score below about -3
* marks the source's active call; other numbers are inactive results.

SMILES | Measles inh
O=C(Nc1cccnc1)c1cc(-c2cccs2)nc2ccccc12 | 0.73
COc1ccc(Br)cc1CN1C(=O)c2ccccc2C1C(=O)NC1CCC(C)CC1 (centres undefined) | -1
Cc1cc(N2CCN(C)CC2)nc2ccc(NC(=O)Cc3cccc(C(F)(F)F)c3)cc12 | -3.1*
Cc1noc(C)c1S(=O)(=O)Nc1ccc(C(=O)Nc2ccc(C(C)C)cc2)cc1 | -3.7*
O=c1c2c3c(sc2n2c(=S)[nH]nc2n1Cc1ccccc1)CCC3 | -0.75
CCOc1cc(C2C3=C(CC(C)(C)CC3=O)N(CC)C3=C2C(=O)CC(C)(C)C3)cc(Cl)c1O | -0.77
Cc1ccc(Nc2cc(C)nc(-c3ccccc3)n2)cc1 | -3.7*
O=C1CC(NCc2ccc3c(c2)OCO3)C(=O)N1c1ccc(-c2nc3ccccc3o2)cc1 (centres undefined) | 0.49
CCOC(=O)c1cnc(SC)[nH]c1=O | -1.7
CCn1c(COc2ccccc2C)nc2ccccc21 | -0.28
Cc1c(C(=O)Nc2ccccc2F)sc2nc(-c3ccccc3)cn12 | -0.83
CC(=O)CC1(O)C(=O)N(Cc2ccccc2Cl)c2ccccc21 (centres undefined) | 0.27
CCCCNC(=O)c1c(CO)cc(C)[nH]c1=O | -0.44
Cc1nc2nc(SCC(=O)NCCC3=CCCCC3)nn2c(C)c1Cc1ccc(Cl)cc1 | -0.42
CCOC(=O)c1ccc(CN(Cc2ccc(F)cc2)S(=O)(=O)c2cccc(Cl)c2)cc1 | -0.25
Cc1ccccc1OCCn1c(SCC(N)=O)nc2ccccc21 | 1.5
COc1ccccc1N1CCN(C2CCN(Cc3ccccc3F)CC2)CC1 | -0.37
CCN(c1ccccc1)S(=O)(=O)c1ccc2[nH]cc(C(=O)NC3CCCCC3)c(=O)c2c1 | -2.1
O=C(COc1ccc(-c2nnc(NCc3ccccc3)c3ccccc23)cc1)N1CCCCC1 | -0.44
COc1ccccc1NC(=O)Nc1nnc(COc2ccccc2F)s1 | -0.81
O=C(CCN1C(=O)COc2ccccc21)NCCc1ccc(Cl)cc1 | -0.22
O=S(=O)(Nc1ccc2oc3c(c2c1)CCCC3)c1cccs1 | 0.27
CCOc1ccc(S(=O)(=O)NCc2ccccc2)c2cccnc12 | -1
O=C(CNc1ccccc1)N1c2ccccc2Sc2ccccc21 | -0.45
Cc1ccc(-n2ncc3c(=O)[nH]c(SCC(=O)Nc4ccccc4C(F)(F)F)nc32)cc1C | 0.94
SMILES | Measles inh
CCN1C(=O)c2cccc3c(NC(=O)c4ccc(S(=O)(=O)N5CCCCC5C)cc4)ccc1c23 (centres undefined) | 0.51
O=C(NCc1ccc(F)cc1)c1ccc(Cn2c(=S)[nH]c3ccccc3c2=O)cc1 | -0.58
Cc1sc2ncn(CC(=O)NCCCC(=O)NC3CCCCCC3)c(=O)c2c1C | 0.71
CCOC(=O)c1cc2c(=O)n3ccccc3nc2n(C)c1=NC(=O)c1cccc(OC)c1OC | 0
Cc1ccc(Cl)cc1NC(=O)c1cc(-c2cccs2)nc2ccccc12 | -3*
COc1ccc(C(=O)Oc2cccc3cccnc23)cc1OC | -0.37
Cc1ccc(-c2nc3ccccc3c(=O)n2CC(=O)NC2CCCCC2)cc1 | 0.28
Cc1ccc(C(=O)COC(=O)c2ccc(NC(=O)c3ccc(Br)cc3)cc2)cc1[N+](=O)[O-] | 0.17
COc1cccc(-n2c(=O)c3sccc3n(Cc3cccc([N+](=O)[O-])c3)c2=O)c1 | -0.62
CCOc1ccc(C2C3=C(CC(C)(C)CC3=O)NC3=C2C(=O)CC(C)(C)C3)cc1 | 1.9
CCOC(=O)c1c(NC(=O)COc2ccc([N+](=O)[O-])c(C)c2)sc2c1CCC(C)C2 (centres undefined) | 0.48
O=C(Cn1c2ccccc2c(=O)c2cc([N+](=O)[O-])ccc21)Nc1cccc(C(F)(F)F)c1 | 0.72
COc1cc(-c2nc(Nc3ccc(C)cc3)c3ccccc3n2)cc(OC)c1OC | -0.38
O=C(Nc1cccc(-c2nc3cc(Cl)ccc3o2)c1)c1ccc(Br)o1 | -0.44
Cc1cccc(N2CCN(C(=O)c3cnn4c(C(F)(F)F)cc(-c5ccccc5)nc34)CC2C)c1 (centres undefined) | 0.5
COc1ccc(NC(=O)c2ccc(NS(=O)(=O)c3c(C)noc3C)cc2)cc1OC | 0.34
Cc1cccn2c(NC3CCCCC3)c(-c3cccnc3)nc12 | -1.5
Cc1cccc(C)c1OCCCCCCN1CCOCC1 | -0.51
COc1nc(Cl)cc(C)c1C(=O)NCc1ccc(Cl)cc1 | -0.85
CCOc1ccc(C(=O)Oc2cccc3cccnc23)cc1Br | -3.5*
Cc1cc(N2CCN(C)CC2)nc2ccc(NC(=O)c3cccc(C(F)(F)F)c3)cc12 | 0.66
O=C(c1ccco1)N1CCN(S(=O)(=O)c2ccc3[nH]c(=O)sc3c2)CC1 | -1.1
Cc1ccc(-n2cc(-c3ccc4c(c3)OCO4)[nH]c2=O)cc1Cl | 2.6
COc1ccc(C2/C(=C(\O)c3ccccc3)C(=O)C(=O)N2c2ccc(C)c(Cl)c2)cc1 (centres undefined) | -0.44
Oc1ccc(Cl)cc1C1CC(c2ccc3c(c2)OCO3)=NC(c2ccccc2Cl)N1 (centres undefined) | 0.88
SMILES | Measles inh
COc1ccc(-c2nc(SCc3ccccc3C)c3c(=O)n(C)c(=O)n(C)c3n2)cc1 | 1.8
O=C(C1CCC(Cn2c(=S)[nH]c3ccccc3c2=O)CC1)N1CCCCC1 (centres undefined) | 0.01
COc1ccc(CC(=O)Nc2ccc(S(=O)(=O)Nc3nc(C)cc(C)n3)cc2)cc1 | 1.5
Cc1cccc(C(=O)Nc2sc3c(c2C(=O)Nc2ccccc2Cl)CCCC3)c1 | -4.4*
O=C(NCc1ccco1)c1ccc2c(c1)ncn2C1CCCC1 | 0.83
CCc1ccccc1NS(=O)(=O)c1ccc2[nH]cc(C(=O)NC3CCCC3)c(=O)c2c1 | -0.66
Cc1ccc(CNC(=O)CSc2nc3ccsc3c(=O)n2Cc2ccccc2F)cc1 | -3.9*
CC(=O)NC(CCS(C)(=O)=O)C(=O)Nc1ccc(C(C)C)cc1 (centres undefined) | 0.28
CCN(CCNS(=O)(=O)c1cc(Br)cc2c1N(C(C)=O)CC2)c1ccccc1 | 0.44
CCC1=NN(C(=O)c2ccc(F)cc2)C(O)(C(F)(F)F)C1 (centres undefined) | 0.29
CCCCCCSc1nnc(-c2ccco2)c(-c2ccco2)n1 | -0.77
COc1ccc([N+](=O)[O-])cc1NC(=O)c1cccc(C(=O)Nc2cc([N+](=O)[O-])ccc2OC)c1 | -0.38
N#Cc1ccc(N2C(=O)C3C4C=CC(C4)C3C2=O)cc1 (centres undefined) | 0.54
CCC1Oc2ccc(C)cc2N(CC(=O)N2CCN(c3ccccc3F)CC2)C1=O (centres undefined) | 0.28
O=C(CSc1nc2ccccc2c(=O)n1-c1ccc2c(c1)OCO2)c1ccc(Cl)cc1 | 0.23
O=C(CCn1c(=S)[nH]c2ccsc2c1=O)NCc1ccco1 | -0.34
O=c1[nH]c2ccc(Cl)cc2c(-c2ccccc2)c1SCCO | -0.29
COCCn1c(=O)[nH]c2cc(C(=O)NC3CCN(Cc4ccccc4)CC3)ccc2c1=O | -1.4
O=C1CCCC2=C1C(C#Cc1ccccc1)C1=C(CCCC1=O)O2 | 1
COc1cccc(NC(=O)CN2CCN(S(=O)(=O)c3ccc(Br)cc3)CC2)c1 | 1.5
COC(=O)C1=C(N)OC2=C(C(=O)CCC2)C1c1ccc(OCc2ccccc2)cc1 (centres undefined) | 2
CCOc1ccc(NC(=O)CN2C(=O)C3C4CCC(C4)C3C2=O)cc1 (centres undefined) | -3.2*
COc1ccc(OC)c(N(CC(=O)Nc2ccc(Br)cc2)S(=O)(=O)c2ccccc2)c1 | -0.49
COc1ccc(OC)c(-n2c(=S)[nH]c3cc(C(=O)Nc4ccc5c(c4)CCC5)ccc3c2=O)c1 | 1.9

Screening results (PubChem)
